Assay results taken from PubChem BioAssay.
“And” between values parts separate entries of the source, which are not always exact repeats. Equal values may be shown once. Some structures have more than one record in an assay (separate samples or runs), and their calls can disagree. The source made the active and inactive calls.

assay: fission yeast growth modulation, primary screen, strain 972, OD600, 24 h, no modulator (AID 1090);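 also: basal condition with compound alone and no growth modifier present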; conditions: S. pombe 972 growth, higher = more signal, called active from +8 up or from −8 down
Also: test concentration not given here.

z-score, inactive:
C=CCN(Cc1ccccc1)C(=O)C1N(C(C)(C)CO)C(=O)C2C(C(=O)O)C3C=CC21O3 (centres undefined) -0.369 and -0.243
C=CC[C@H](O)c1ccc(OCCO)cc1 -0.228 and -0.917
C=CCN(C(=O)C(c1cccs1)N(C(=O)/C=C\C(=O)O)c1ccc(CCO)cc1)c1ccc(OC)cc1 (centres undefined) -0.548 and -0.894
C=CCN(C(=O)C1N(CCCCCCO)C(=O)C2C(C(=O)O)C3C=CC21O3)c1ccc(OC)cc1 (centres undefined) -2.12 and -1.62
COC(=O)C1=C(C)N(Cc2ccccc2)C2=C(C(=O)c3ccccc3)[C@H](c3ccccc3)[C@@](O)(C(=O)OC)C(=O)N2[C@@H]1c1ccccc1 -0.413 and -0.0902
Cc1ccc(S(=O)(=O)N[C@H]2COC(=O)[C@@H](C)COC(=O)[C@H](C)NC(=O)CC=C[C@H]2C)cc1 -0.838

z-score, -10.4 (active) and -1.63 (inactive):
C=CC[C@@H](O)c1ccc(OCCO)cc1

assay: S. cerevisiae growth modulation with rapamycin, primary screen, strain BY4716, OD600, 96 h (AID 1091); conditions: higher = more signal, called active from +8 up or from −8 down

z-score, active:
C=CCN1C(=O)[C@]2(O[C@H](CCn3cc(CCO)nn3)[C@@H]([Si](C)(C)c3ccc(OC)cc3)[C@@H]2C)c2cc(N3C(=O)c4cccc5cccc3c45)ccc21 36.8 and 36.6

z-score, inactive:
C=CCN(CCCC)C(=O)C1N(c2ccc(CCO)cc2)C(=O)C2C(C(=O)O)C3C=CC21O3 (centres undefined) -0.0659 and 0.252
COC(=O)C1=C(C)N(Cc2ccccc2)C2=C3C(=O)N(c4ccccc4)C(=O)[C@@H]3[C@@](O)(C(=O)OC)C(=O)N2[C@@H]1c1ccccc1 -1.18 and -1.1
CCC[C@@H]1C[C@@]1(CCC)[C@@H](NC(=O)c1ccc(-c2ccccc2)cc1)c1cccc(Cl)c1 -0.86 and 1.18
C=CCN(C(=O)C(c1cccs1)N(C(=O)/C=C\C(=O)O)c1ccc(CCO)cc1)C(C)(C)C (centres undefined) -0.3 and -0.104
C=CCN(Cc1ccccc1)C(=O)C1N(CCCCCCO)C(=O)C2C(C(=O)O)C3C=CC21O3 (centres undefined) -0.889 and -1.51
COc1ccc(COC(=O)NN=C2C[C@@H](O)[C@@H](O)[C@@H]3[C@@H]4C(=O)N(C(C)(C)C)C(=O)[C@@H]4CC[C@H]23)cc1 -0.715
O=C1NC(=O)C2C1C=CC(C(O)c1ccc([N+](=O)[O-])cc1)N2Nc1ccc(Cl)cc1Cl (centres undefined) -0.923 and -0.888
COC(=O)C1=C(C)N(Cc2ccccc2)C2=C3C(=O)CCC[C@@H]3[C@@](O)(C(=O)OC)C(=O)N2[C@@H]1c1ccccc1 -2.01 and -2.52
C[N+](C)(C)CCCCNC(=O)[C@H]1C[C@H]2C(=O)N[C@@H](CCCC[N+](C)(C)C)C(=O)N2[C@H]1c1cccc(OCCO)c1 -1.88 and -1.81
C=CCN(CCCCC)C(=O)C1N(c2ccc(CCO)cc2)C(=O)C2C(C(=O)O)C3C=CC21O3 (centres undefined) -0.231 and -0.137
CC(C)C(=O)N[C@@H]1CCCN1C(=O)C=Cc1ccccc1 -0.307
C[C@@H](ON=C1[C@H]2CCn3c(=O)n(-c4ccccc4)c(=O)n3[C@H]2[C@H](O)[C@@H]2O[C@H]12)c1cn([C@H](CO)Cc2ccccc2)nn1 0.0121
COC(=O)[C@@]1(Cc2ccc(F)cc2)[C@H]2c3cc(C(=O)N4CCCC4)n(Cc4c(CO)[nH]cc(C)c4=O)c3C[C@H]2CN1C(=O)c1ccccc1 0.925 and 1.59
C=CCN(CCCCC)C(=O)C1N(c2c(Cl)cccc2CO)C(=O)C2C(C(=O)O)C3C=CC21O3 (centres undefined) 0.59 and 0.045
C=CCN(C(=O)C1N(c2c(Cl)cccc2CO)C(=O)C2C(C(=O)O)C3C=CC21O3)C(C)(C)C (centres undefined) -0.509 and -0.74
COC(=O)[C@@]1(Cc2ccc(OC)cc2)[C@H]2c3cc(C(=O)N(C)C)n(Cc4ccc(O)c(OC)c4)c3C[C@H]2CN1C(=O)c1ccccc1 0.374 and 2.03
